# Whole data set: some 33,000 sequences, median “E-score (-0.5 to 0.5)” near -8e-05, cut for the highest 2% near 0.23. This is one part of a sample in which the highest values are shown more often than they occur.
# Biological target: T1, Nrg2 (UniProt P38082)
# T1 sequence: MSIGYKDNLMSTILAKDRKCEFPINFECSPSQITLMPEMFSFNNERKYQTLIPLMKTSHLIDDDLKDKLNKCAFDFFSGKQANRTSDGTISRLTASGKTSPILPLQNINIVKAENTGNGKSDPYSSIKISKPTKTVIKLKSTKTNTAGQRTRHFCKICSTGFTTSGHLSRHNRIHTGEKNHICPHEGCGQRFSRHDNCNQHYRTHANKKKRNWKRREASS
# Test: PBM E-score (8-mer binding enrichment) (E-score (-0.5 to 0.5)); higher = stronger / more preferred TF binding
# Details: protein concentration: 100 nM; construct: GST-full length
# Method: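 Universal 'all 10-mer' protein binding microarrays (Agilent AMADID 015681) probed with GST-tagged S. cerevisiae TFs (full-length or DBD) made by in vitro transcription/translation (PURExpress), about 100-200 nM. Bound TF was detected with fluorescent anti-GST. Each ungapped 8-mer (which stands for itself and its reverse complement) is scored by the PBM enrichment score (E-score), a modified Wilcoxon-Mann-Whitney statistic from -0.5 to +0.5, computed with the Universal PBM Analysis Suite. Scale: above 0.35 generally sequence-specific binding.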
row,Sequence,PBM E-score
1,AATTGCTA,0.0948
2,GCGAGTAA,0.198
3,CAGCACGA,0.0405
4,ATGAATGA,0.0659
5,CTACAGAA,0.0765
6,ATTTATCA,0.225
7,ATCTAGAA,-0.0175
8,AGTTTCAG,-0.0621
9,ATAATCCC,0.24
10,CTGCCACA,-0.117
11,AAATCACT,0.124
12,CGAAATGA,0.127
13,ACAACACA,0.0869
14,AATGAAGG,0.0439
15,AAACCGAT,-0.137
16,AACGGTCT,-0.127
17,TAGAACAA,-0.00331
18,AGAAACAC,0.0617
19,CTCGATCC,-0.0858
20,ACTAGGAA,-0.094
21,CCCCTGCA,-0.00126
22,CCGCCAAC,-0.126
23,CGTGAATA,0.17
24,GCAACGAA,0.187
25,AGGGTCCG,0.374

row,Sequence,PBM E-score
1,GGACAAAA,0.159
2,TAAAACTA,0.0863
3,CGTTAAAG,0.00135
4,ATATCGCC,0.0573
5,ATCTATGC,0.117
6,ATTGTTTG,0.18
7,CTATATAC,0.238
8,TACCCCTA,0.173
9,GGATAGCA,0.0845
10,ACAGTTTA,-0.0808
11,ACTTGTCA,0.0495
12,ATTCGTTA,0.165
13,ACCGCGGG,0.171
14,TAGAGCTA,-0.161
15,AAACTCCC,-0.0959
16,ATCGCGAA,0.268
17,CTAACCCA,-0.00624
18,AACATAAC,0.134
19,ACAGGGTG,0.0367
20,CAAGGGTC,0.376
21,CAGGGTAC,0.235
22,CGAATTAA,0.175
23,GGTTGCAA,0.111
24,ATCAATAC,0.136
25,CCTTTCCG,-0.116

row,Sequence,PBM E-score
1,AGTCGACT,0.243
2,AAGAGCAT,-0.0179
3,AATCGATT,0.247
4,CGGGAATA,0.0776
5,GAGTAAGA,-0.0102
6,AACGCAGC,0.253
7,GCCCCAGC,0.0519
8,GGGTTTAA,0.0664
9,ATTGTCGC,0.136
10,CAAACCAA,0.214
11,CGAACGCA,0.282
12,AATTCGCG,0.202
13,ATCCGAAG,-0.0314
14,GATGAACC,-0.0336
15,CAGCCTAG,0.0198
16,CAATTATC,0.289
17,CGAGCCCC,-0.154
18,CGGGATGC,-0.163
19,CCGCGCCC,-0.0342
20,ATCTCATC,0.0993
21,GAATATTA,0.232
22,AACAGGGG,0.105
23,CATCCAAA,-0.00312
24,CTAAATCA,0.0351
25,ATATTGCA,0.113

row,Sequence,PBM E-score
1,ATTAATTG,0.142
2,GAACAATA,0.277
3,AATAAAGA,0.0604
4,GCAAACGA,0.0657
5,CGGGACCA,-0.173
6,ACCTATAT,0.236
7,CAGGTGGG,-0.0155
8,CAGTACGA,0.206
9,ACTACTAT,0.27
10,AATCGCAT,0.245
11,CTATTAAA,0.151
12,CCATGAGC,-0.047
13,CCGCGCAG,0.0598
14,AAATGCGC,0.272
15,GCTGCCAC,-0.138
16,AGTGAGGC,-0.0681
17,TAACTGCA,0.157
18,ATTCCCAA,0.0933
19,TACAAGCA,0.121
20,ATCGCGAG,0.175
21,AGCCGCGA,-0.0535
22,AGCATGCA,0.00231
23,ACGCCTGG,-0.123
24,GCCGTCTA,-0.0529
25,AATCGCGC,0.23

row,Sequence,PBM E-score
1,TCAACACA,0.235
2,ATCTGCGG,0.229
3,ATATATGG,0.23
4,AAATAGAG,-0.0562
5,ACCTCAAC,0.0405
6,ATATATGC,0.18
7,GGCAACTA,0.194
8,ACGGTCGC,-0.131
9,ACGTGAGA,-0.11
10,GTCCCTCA,0.0343
11,AATATAGC,0.0275
12,GAATGATA,0.247
13,CTACAAAG,0.116
14,CAGACCAA,0.0347
15,ACGCGGTA,-0.152
16,AACCTTAA,0.293
17,AATAATTA,0.286
18,GAGACGGC,-0.0458
19,TTTATAAA,0.245
20,AAACAATG,0.0814
21,ATATATAT,0.107
22,AAAATCTT,-0.0461
23,AGTATTAG,0.273
24,ATGTGAGG,-0.0251
25,AGTCCCAC,-0.079

row,Sequence,PBM E-score
1,CGGCCGAA,0.0577
2,AAGACAAG,-0.0376
3,GACAGCCC,-0.099
4,GCAGCATA,0.0385
5,CACGCAGC,-0.0258
6,ATGCATCA,0.229
7,CAAATGAA,-0.0303
8,AAGATCCC,0.132
9,CCCGAGGC,-0.176
10,ATGCTTTA,-0.178
11,ATACCGGA,-0.222
12,AATTATAC,0.122
13,CAGGGCCC,0.42
14,ATAAACCA,-0.0416
15,GAGTCAGC,-0.151
16,AGATACAC,0.244
17,AGGGTCAA,0.236
18,TACCATCA,-0.169
19,CCCGCCAC,0.269
20,TCGACAGA,-0.105
21,TTAACAAA,0.094
22,ATTAGTAC,0.14
23,AAATGAAC,0.0486
24,AATCATTA,0.0429
25,CACCCGAC,-0.0642

row,Sequence,PBM E-score
1,CGAACTGC,-0.0594
2,CCATCCTC,-0.111
3,CCCTGGAA,0.0405
4,GGACCACC,0.0365
5,GCGATACA,-0.00403
6,AGCATAGA,-0.0952
7,GTTTATTA,0.194
8,CCGAAACA,0.102
9,AGTTAGGG,0.0307
10,AAGCGCTT,0.303
11,GAAGGACA,-0.00553
12,ACTAATCT,0.00502
13,AACGCGCT,0.123
14,TACATACA,0.199
15,GGAGTGAC,0.102
16,AGGGTCGA,0.262
17,GAATGATC,-0.0614
18,CCCGATCG,-0.026
19,GGAACGCA,0.0954
20,GGGTAGGA,-0.0916
21,CCGCGCCA,-0.00589
22,CTATTTCA,0.164
